Results published in PubChem BioAssay AID1347416 (National Center for Advancing Translational Sciences (NCATS), 2020).
About 1,600 (39%) of roughly 4,100 compounds were called active. Inconclusive results (about 25%) are left out. Calls follow the shape of the dose curve; as a rule, active = well fitted inhibition curve with a large enough effect; inconclusive = small, poorly fitted or top-dose-only effect; inactive = no such curve, though single readings can be large or run the other way. The list shows a part of the results.

Test: qHTS Validation assay for Inhibitors of Plasmodium falciparum Dd2 growth in vitro; also: nearly all actives have a fitted effect of over 70% in size
Details: P. falciparum Dd2 in RBCs, SYBR Green growth, 72 h; series mostly up to 28.7 µM
Method in brief: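 P. falciparum Dd2-infected red blood cells (2.5% hematocrit, 0.3% parasitemia) grown 72 h at 37 °C under 5% O2 with compounds in a titration, 29 uM to 0.5 nM final. Growth read as SYBR Green-1 fluorescence after ~16 h lysis; artesunate 300 nM as positive control.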
Potency is read from the fitted curve at half-maximal effect.

Structure (SMILES)	Potency
CCCCCCSc1ccc([C@H]2N[C@@](Cc3ccccc3)(C(=O)OC)[C@H]3C(=O)N(CC)C(=O)[C@@H]23)cc1	3.35 µM (active)
O=C1c2ccccc2C2=Nc3ccccc3SC(c3ccc(Cl)cc3)C12 (stereo not drawn)	2.66 µM (active)
CCOC(=O)N1CCN(c2nc3ccccn3c(=O)c2C=O)CC1	inactive
COc1ccc(N2CCN(C(=O)CSc3nc(-c4ccc(C(C)C)cc4)no3)CC2)cc1	0.531 µM (active)
CC(=O)c1cccc(NC(=O)[C@H]2O[C@@H]3OC(C)(C)O[C@@H]3[C@H]3OC(C)(C)O[C@H]32)c1	inactive
Cn1cc(C(=O)N2CCN(c3ccccc3)CC2)c(=O)c2cc(S(=O)(=O)N3CCCC3)ccc21	inactive
COc1ccc2nc(C)cc(Nc3ccc(Cl)c(Cl)c3)c2c1	2.66 µM (active)
CCC(O)(CC)C(=O)NN(C(=O)Nc1csc2c1CCCC2)c1ccccc1	2.99 µM (active)
CN(C)c1cc(N2CCCC(NC(=O)NCc3ccccc3)C2)ncn1 (stereo not drawn)	inactive
Cc1cccc(N2CCN(C(=O)CCc3nnc4n(CC(C)C)c(=O)c5ccccc5n34)CC2)c1C	3.35 µM (active)
CCOc1ccc(-c2nonc2NC(=O)c2ccc(C)cc2)cc1OCC	1.68 µM (active)
COc1ccc2cc3cc(C(=O)NCCC(C)C)oc3nc2c1	inactive
O[C@H]1[C@H](NCC2CCCCC2)[C@H]2CO[C@H](O2)[C@@H]1N1CCC(Cc2ccccc2)CC1	1.37 µM (active)
O=C(c1ccccc1-c1ccccc1)N1CCC(c2ncc[nH]2)CC1	inactive
COc1ccc(NC(=O)CSc2nc(-c3ccc(OC)cc3)[nH]c2-c2ccc(F)cc2)cc1	inactive
O=S(=O)(c1ccc2ccccc2c1)N1CCN(C(=S)Nc2ccccc2F)CC1	4.22 µM (active)
COc1ccc(NC(=O)CN(C)C(=O)c2oc3c(ccc4ccccc43)c2C)cc1	0.531 µM (active)
CCOc1ccc(NC(=O)Nc2cc(OCC(F)(F)F)cc(OCC(F)(F)F)c2)cc1	13.3 µM (active)
O=S(=O)(c1ccccc1)c1nnn2c1nc(NC1CCN(Cc3ccccc3)CC1)c1cc(Cl)ccc12	2.99 µM (active)
Cn1cc(-c2ccccc2Oc2ccccc2)c2nc(CN3CCOCC3)cn2c1=O	inactive

Structure (SMILES)	Potency
Cc1ccc2c(CC(=O)Nc3ccccc3C(F)(F)F)coc2c1C	inactive
COc1cccc(CN2C(=O)OC3(CCN(Cc4c[nH]c5ccccc45)CC3)C2(C)c2cccnc2)c1 (stereo not drawn)	8.41 µM (active)
COc1ccc(C(CCN2CCN(c3ccccc3)CC2)c2c(O)cc(OC)cc2OC)cc1 (stereo not drawn)	0.944 µM (active)
CCn1c2c(c(=N)c3ccccc31)CCC2	6.68 µM (active)
COc1ccc(CCn2c(=N)c(C(=O)NCc3ccco3)cc3c(=O)n4cccc(C)c4nc32)cc1	1.68 µM (active)
CC1=C[C@@H](CNCCN(C)C)[C@H](C(C)C)C[C@H]1Cc1nnc(C(C)(C)C)o1	15.3 µM (active)
Cc1ccc(NC(=O)N2CCC(N3C(=O)C4(CCCCC4)C3c3ccncc3)CC2)cc1C (stereo not drawn)	7.5 µM (active)
CCN(CC)CCNc1ccnc2cc(Cl)ccc12	0.211 µM (active)
O=c1cc(-c2ccncc2)oc2c(-c3ccccc3O)nccc12	inactive
CCOc1ccc(NC(=O)c2ccc(-c3nnc4ccc(NC(=O)C5CC5)cn34)cc2)cc1	2.99 µM (active)
CC1=C(C(=O)Nc2ccccc2)C(c2cc(Br)ccc2F)n2ncc(C(=O)Nc3ccccc3)c2N1 (stereo not drawn)	1.68 µM (active)
O=c1c2ccccc2sc2nc(C3CCCCC3)n(Cc3ccco3)c(=O)c12	7.5 µM (active)
Cc1cccc(OCC(=O)N2CCC(c3n[nH]c(=O)n3-c3ccccc3)CC2)c1	inactive
Cc1ccsc1-c1[nH]nc2ncc(-c3ccccc3)nc12	inactive
COc1cncc(Nc2cnc3ccc(-c4ccc(F)cc4)nn23)c1	3.06 µM (active)
CCOc1cccc(C2c3[nH]c4ccccc4c3CCN2C(=O)CSCc2ccc(F)cc2)c1 (stereo not drawn)	15 µM (active)
Cc1ccc(-c2nnc3ccc(-c4ccoc4)nn23)nc1	inactive
CCN(CC)C(=O)c1ccc(-c2nnc3ccc(NC(=O)C4CC4)cn23)cc1	2.99 µM (active)
Cc1ccc(C(=O)NCCc2noc(C3CC3)n2)cc1C	inactive
COc1ccc2nc(C)cc(NCc3cccc(C(F)(F)F)c3)c2c1	2.11 µM (active)

Structure (SMILES)	Potency
COc1ccc(Cl)cc1NC(=O)c1cc(C)nc2c1c(C)nn2-c1ccccc1	inactive
COCCCNC(=O)c1ccc2c(c1)CC(=O)N2Cc1ccccc1	inactive
CC(Oc1ccc(Br)cc1)c1nc2c3ccccc3nc(=S)n2[nH]1 (stereo not drawn)	inactive
COc1ccc(N2Cc3c(ncnc3N3CCN(Cc4ccccc4)CC3)N(C)CC2=O)cc1	inactive
COc1ccccc1CNC[C@@H]1C=C(C)[C@H](Cc2nc3c(C)cccc3[nH]2)C[C@H]1C(C)C	9.68 µM (active)
CN1C(=O)CC(C(=O)O)C12CCN(Cc1cccc(C(=O)O)n1)CC2 (stereo not drawn)	inactive
COc1cc2nc(NCCC(C)C)n3nc(-c4ccccc4)nc3c2cc1OC	0.422 µM (active)
COc1ccc(C(=O)NCc2nnc3c(-c4nc(C(C)C)no4)cccn23)cc1F	inactive
COc1cc(NC(=O)CSc2nc(-c3ccccc3)no2)cc(OC)c1	2.37 µM (active)
CCOc1ccccc1C(=O)Nc1nc2c(s1)CC(C)CC2 (stereo not drawn)	inactive
CCC(=O)N1CCN(C2CCN(Cc3ccccn3)C2=O)CC1 (stereo not drawn)	inactive
CC(C)c1noc(-c2cccn3c(CNC(=O)c4cccc(Cl)c4)nnc23)n1	inactive
O=C(Nc1ccc(Cl)cc1)N1CCn2c(nn(-c3ccc([N+](=O)[O-])cc3)c2=O)C1	inactive
CNC(=O)N1CCC(C2CCN(S(=O)(=O)c3cccc(C#N)c3)C2)CC1 (stereo not drawn)	inactive
Cc1nc(-c2cccc(Cl)c2)n(CC(=O)Nc2ccc(C(F)(F)F)cc2)c(=O)c1CCO	13.3 µM (active)
N#Cc1cccc(S(=O)(=O)N2CC(C(=O)NC3CCCCC3)C3(CCOCC3)C2)c1 (stereo not drawn)	inactive
Cc1ccc(-c2cc(C(F)F)n3ncc(C(=O)N4CCCCC4c4cccnc4)c3n2)cc1 (stereo not drawn)	2.37 µM (active)
CCCC(c1nnnn1CCC(C)C)N1CCC(C(N)=O)CC1 (stereo not drawn)	inactive
